In PubChem BioAssay (NCATS) one finds Potency, viability (% of control) and viability, % of control data, which are given here for nine molecules.

Molecules are shown by their SMILES. Records with an inconclusive call do not appear. Values without a mark were called inactive. Activity calls are given as the source filed them. Calls follow the shape of the dose curve; as a rule, active = well fitted cell-killing curve with a large enough effect; inconclusive = small, poorly fitted or top-dose-only effect, or effect the other way; inactive = no such curve, though single readings can be large or run the other way.

Assay [1] in a line: Viability qHTS for spleen associated tyrosine kinase inhibitor (SYKi) naive MV4-11 cells (AID 1963823). Also: nearly all actives have a fitted effect of over 40% in size. The note with it: MV4-11 AML viability, CellTiter-Glo luminescence, 72 h; series mostly up to 45 µM. An outline of the steps: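 SYKi-naive MV4-11 AML cells, 500 per well, were exposed to library compounds for 72 hr at 37 C, 5% CO2. Viability was then read by CellTiter-Glo luminescence after 10 min at room temperature.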

Assay [2] is described as follows: Viability qHTS for spleen associated tyrosine kinase inhibitor (SYKi) drug resistant MV4-11 cells (AID 1963824). Also: nearly all actives have a fitted effect of over 35% in size. The note with it: SYKi-resistant MV4-11 viability, CellTiter-Glo, 72 h; series mostly up to 45 µM. An outline of the steps: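 CellTiter-Glo luminescence, read 10 min after reagent addition, reports viability after a 72 hr compound exposure. Cells are an MV4-11 line made resistant to SYK inhibition, seeded at 500 per well onto compound-containing plates.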
Potency is read from the fitted curve at half-maximal effect.

For `CC1(C)SC2C(NC(=O)[C@H](C(=O)O)c3ccsc3)C(=O)N2C1C(=O)O` (stereo partly drawn), the Potency result in assay [1] and in assay [2] was “inactive” in each case.

Turning to `C[C@@]12C[C@]3(O)O[C@H](O1)[C@]1(COC(=O)c4ccccc4)[C@H]3C[C@@]12O[C@@H]1O[C@H](CO)[C@@H](O)[C@H](O)[C@H]1O`, the Potency result in assay [1] and in assay [2] was “inactive” each time.

Consider `OCc1ccc(O[C@@H]2O[C@H](CO)[C@@H](O)[C@H](O)[C@H]2O)cc1`, for which the Potency entry in assay [1] and in assay [2] was “inactive” each time.

In the case of `Cc1nc(Nc2ccc(F)cc2)nc(N2CCc3ccccc3C2C)c1C` (stereo not drawn), the Potency in assay [1] is 20.6 µM (active); in assay [2], 14.6 µM (active).

Take `N#Cc1c(Oc2ccc(F)c(NC(=O)Cc3cccc(C(F)(F)F)c3)c2)ccc2nc(NC(=O)C3CC3)sc12`: the Potency was 1.46 µM (active) in assay [1] and 1.64 µM (active) in assay [2].

`CC(=O)O[C@H]1[C@H](O[C@H]2CC[C@]34C[C@]35CC[C@]3(C)[C@@H]([C@@]6(C)CC[C@@H](C(C)(C)O)O6)[C@@H](O)C[C@@]3(C)[C@@H]5C[C@H](O[C@@H]3O[C@H](CO)[C@@H](O)[C@H](O)[C@H]3O)[C@H]4C2(C)C)OC[C@@H](OC(C)=O)[C@@H]1O`: the Potency entry in assay [1] and in assay [2] was “inactive” each time.

Turning to `O=C(CO)[C@@H](O)[C@H](O[C@@H]1O[C@H](CO)[C@H](O)[C@H](O)[C@H]1O)[C@H](O)CO`, the Potency result in assay [1] and in assay [2] was “inactive” in each case.

Consider `C=C[C@@](C)(O)CC/C=C(\C)C(=O)O[C@@H]1[C@@H]2O[C@]2(C)[C@H]2[C@H](O[C@@H]3O[C@H](CO)[C@@H](O)[C@H](O)[C@H]3O)OC=C[C@@]12O`, for which the Potency result in assay [1] and in assay [2] was “inactive” throughout.

`CC1(C)CC[C@]2(C(=O)O[C@@H]3O[C@H](CO)[C@@H](O)[C@H](O)[C@H]3O)CC[C@]3(C)C(=CCC4[C@@]5(C)CC[C@H](O[C@@H]6O[C@H](C(=O)O)[C@@H](O)[C@H](O)[C@H]6O)[C@@](C)(CO)C5CC[C@]43C)C2C1` (stereo partly drawn): the viability (% of control) in assay [1] is 98% [at 9.25 µM]. Further, in assay [2], the viability, % of control was 100% [at 9.25 µM].
